Growth inhibition data for 20 compounds are collected here from PubChem BioAssay (NCI).

Assay [1] in a line: NCI Yeast Anticancer Drug Screen. Data for the rad50 strain (AID 155).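 Further: 0% = growth of vehicle-only cultures of the same strain.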 The following applies: S. cerevisiae rad50 strain growth inhibition; at 50.0 µM; active compounds read high. In a few lines:
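Cells are treated with compound, grown, and their growth is then scored against vehicle-only cultures of the same repair-deficient yeast strain.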

Assay [2] can be described thus: NCI Yeast Anticancer Drug Screen. Data for the mec2-1 strain (AID 157). The conditions noted are these: S. cerevisiae mec2-1 strain, at 50.0 µM, active compounds read high. The method in brief: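 Compounds were applied to mec2-1 yeast cells. Their growth was then compared with that of vehicle-treated cultures to give growth inhibition.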
Assay [3] can be described thus: NCI Yeast Anticancer Drug Screen. Data for the sgs1 mgt1 strain (AID 161).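 Further: 0% = growth of cultures given vehicle only.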 The conditions noted are these: S. cerevisiae sgs1 mgt1 strain, at 50.0 µM, active compounds read high. In a few lines: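 This yeast growth screen uses a strain with defined DNA-repair lesions; compound-treated growth is compared with vehicle-treated growth.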
A short description of assay [4]: NCI Yeast Anticancer Drug Screen. Data for the cln2 rad14 strain (AID 165).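 Further: 0% = growth equal to vehicle treated cultures.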 The following applies: S. cerevisiae cln2 rad14 strain, at 50.0 µM, active compounds read high. The method in brief:
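Strain: cln2 rad14 yeast, altered in cell cycle control and DNA damage repair. Read-out: growth inhibition vs vehicle.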

A short description of assay [5]: NCI Yeast Anticancer Drug Screen. Data for the bub3 strain (AID 167). The following applies: S. cerevisiae bub3 mutant strain, at 50.0 µM, active compounds read high. The method in brief:
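Part of a panel of yeast mutants defective in DNA damage repair or cell cycle regulation. Each strain is grown with compound, and inhibition is calculated relative to solvent-treated cultures.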

Assay [6] in a line: NCI Yeast Anticancer Drug Screen. Data for the mlh1 rad18 strain (AID 175). The conditions noted are these: S. cerevisiae mlh1 rad18 strain growth inhibition; at 50.0 µM; active compounds read high. The method in brief:
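A repair-deficient yeast strain is exposed to test compound, and growth is scored relative to vehicle-treated controls.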

This is part of a sample that, as a whole, favours compounds with a hit. Of some 79,000 tested, about 15% had one in any assay. A number with no mark means an inactive call. Activity calls are given as the source filed them. No stated cut-off is given here; in the data, active means growth inhibition above about 70%; inactive means the rest.

Take `CCCC(=O)C(N)Cc1ccccc1` (stereo not given): the growth inhibition in assay [1] was -3.8%; in assay [2], -6.1%; in assay [3], -6%; in assay [4] it was 12.3%; in assay [5], 12.2%; in assay [6], -6.3%.

On to `CCOC(=O)C(=O)N1Cc2cc3c(cc2C2CC(O)C(O)CC21)OCO3` (stereo not given), for which the growth inhibition in assay [1] is -8.2%; in assay [2] it was -3.9%; in assay [3], -1.1%; in assay [4], 6.05%; in assay [5], 2.85%; in assay [6], 5.85%.

On to `CCCCNC(=O)c1ccc([N+](=O)[O-])cc1`, for which the growth inhibition was 29.3% in assay [1]; 12% in assay [2]; 13.4% in assay [3]; 17.6% in assay [4]; -16.8% in assay [5]; -9.05% in assay [6].

`CCCC1(c2ccccc2)SCC(=O)NC1=O` (stereo not given): the growth inhibition was 31.3% in assay [1]; -0.2% in assay [2]; -16.6% in assay [3]; -25.6% in assay [4]; -14.2% in assay [5]; -25.9% in assay [6].

On to `C=C1CN(C(=O)NCCCl)C1`, for which the growth inhibition in assay [1] is 10.6%; in assay [2] it was 17.4%; in assay [3] it was 4.15%; in assay [4], -11.3%; in assay [5] it was 4.1%; in assay [6], -7.8%.

As for `N#CC1(NC2CCCCC2)CCN(Cc2ccccc2)CC1`, the growth inhibition is -5.5% in assay [1]; -11.9% in assay [2]; -6.1% in assay [3]; 4.1% in assay [4]; -7.5% in assay [5]; -1.75% in assay [6].

As to `CN(C(=N)N)c1ccc(C(=O)Oc2ccc([N+](=O)[O-])cc2)cc1`, the growth inhibition was 14.8% in assay [1]; 12.8% in assay [2]; 29.6% in assay [3]; 1.35% in assay [4]; 15.1% in assay [5]; 17.1% in assay [6].

For the compound `O=C(O)[C@@H]1CCC(=O)N1C(c1ccc2c(c1)OCO2)c1ccc2c(c1)OCO2`, the growth inhibition in assay [1] was -52.2%; in assay [2] it was -18.1%; in assay [3] it was -31.1%; in assay [4] it was 4.35%; in assay [5], -15.1%; in assay [6] it was -24.4%.

Turning to `CCCCN(CCCC)CCNC(c1ccc(Cl)cc1)c1ccc(OC)cc1` (stereo not given), the growth inhibition is 14.5% in assay [1]; 4.3% in assay [2]; 4.45% in assay [3]; -7.85% in assay [4]; 8.35% in assay [5]; 33.4% in assay [6].

As for `CCCN(CCC)S(=O)(=O)c1ccc(NC(=O)OC(CC)c2ccco2)cc1` (stereo not given), the growth inhibition is 27.8% in assay [1]; -3.8% in assay [2]; 8% in assay [3]; 7.85% in assay [4]; -5.5% in assay [5]; 8.8% in assay [6].

In the case of `CN(C)Cc1ccccc1COC(=O)c1ccc([N+](=O)[O-])cc1Cl`, the growth inhibition in assay [1] was -8.9%; in assay [2], -12.6%; in assay [3] it was 10.8%; in assay [4], -29.1%; in assay [5] it was 3.65%; in assay [6], -34.1%.

Turning to `COC1OC(COS(C)(=O)=O)C(OS(C)(=O)=O)C(OS(C)(=O)=O)C1OS(C)(=O)=O` (stereo not given), the growth inhibition in assay [1] is -2.8%; in assay [2] it was -7.05%; in assay [3], -26.4%; in assay [4], -67%; in assay [5] it was 1.4%; in assay [6], 10.3%.

For `CCOC(=O)c1nnsc1NC(=O)Nc1ccc(Cl)cc1`, the growth inhibition in assay [1] was -5.05%; in assay [2], -21.2%; in assay [3] it was -3.4%; in assay [4], -6.55%; in assay [5] it was -44.9%; in assay [6], 10.6%.

For the compound `CC1CCCC2(C1)OCC(O)CO2` (stereo not given), the growth inhibition is 23.2% in assay [1]; -2.2% in assay [2]; 8.8% in assay [3]; 12.8% in assay [4]; 7.65% in assay [5]; 10.2% in assay [6].

In the case of `CON(C)c1nc(N(C)C)nc(N(C)C)n1`, the growth inhibition was -1.65% in assay [1]; 11.6% in assay [2]; -6.25% in assay [3]; 3.7% in assay [4]; 1.8% in assay [5]; 0.9% in assay [6].

As to `C[n+]1c(-c2ccc(/C=N/NC(=O)C(=O)N/N=C/c3ccc(-c4cn5ccsc5[n+]4C)cc3)cc2)cn2ccsc21`, the growth inhibition was 85.5% (active) in assay [1]; 88% (active) in assay [2]; 86.8% (active) in assay [3]; 76.6% (active) in assay [4]; 88.7% (active) in assay [5]; 86.5% (active) in assay [6].

As to `Cc1cc(Cl)ccc1N=C1NC(=O)C(CC(=O)Nc2ccc(Cl)cc2Cl)S1` (stereo not given), the growth inhibition in assay [1] was 14.8%; in assay [2] it was 13.1%; in assay [3], -2.35%; in assay [4], -46.4%; in assay [5], -4.3%; in assay [6] it was 19.8%.

`Cn1nc(-c2ccccc2)c(C(=O)/C=C/c2ccc(F)cc2)c(N2CCOCC2)c1=O`: the growth inhibition in assay [1] was -34.9%; in assay [2] it was -34%; in assay [3], -54.8%; in assay [4], 5.9%; in assay [5], -21.6%; in assay [6], -15.8%.

With `CCOC(=O)CNc1c(OCc2ccccc2)c(=O)c1=O`, the growth inhibition is -8.05% in assay [1]; -10.8% in assay [2]; -18.1% in assay [3]; -3.65% in assay [4]; -16.2% in assay [5]; 5.8% in assay [6].

Consider `C=Cc1ccc(C)[n+](C[Si](C)(C)O[Si](C)(C)C[n+]2cc(C=C)ccc2C)c1`, for which the growth inhibition in assay [1] is -18.9%; in assay [2] it was -11.1%; in assay [3] it was -26.1%; in assay [4], -4.2%; in assay [5], -10.8%; in assay [6] it was 9%.
